Measurements published in PubChem BioAssay (NCI).
Compounds without any hit were thinned out: in the full panel of roughly 83,000, 20% have a hit.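 48-hour exposure, single concentration, 96-well plates; percent growth endpoint where 0 means no net growth. Active: below 10.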 Active and inactive are the calls of the source.

How the values were obtained:
Experiment in all cases: NCI-60 one-dose screen, 48 h (100 = growth as untreated, 0 = no growth, -100 = all killed)
Conditions in all cases: 10 µM unless noted
BT-549 breast = system: BT-549 breast
MDA-MB-435 melanoma = system: MDA-MB-435 melanoma
SW-620 colon = system: SW-620 colon
HCT-116 colon = system: HCT-116 colon
HCC-2998 colon = system: HCC-2998 colon
KM12 colon = system: KM12 colon
MCF7 breast = system: MCF7 breast

Measured: growth

Clc1ccc(CCC(Cn2ccnc2)Sc2c(Cl)cccc2Cl)cc1 (centres undefined)
inactive: BT-549 breast 52% | MDA-MB-435 melanoma 53.9% | SW-620 colon 65.2% | HCT-116 colon 23.2% | HCC-2998 colon 56.6% | KM12 colon 51.8%

O=C1OC(c2ccc(-c3ccccc3)cc2)=C/C1=C/c1cccs1
inactive: BT-549 breast 92% | MDA-MB-435 melanoma 99% | SW-620 colon 105% | MCF7 breast 41.6% | HCT-116 colon 93.3% | KM12 colon 88.1%

O=C(/C(=C/c1ccc([N+](=O)[O-])cc1)c1ccccc1)c1ccccc1
active: HCT-116 colon 6.38%
inactive: BT-549 breast 15.5% | MDA-MB-435 melanoma 10.9% | SW-620 colon 11.7% | MCF7 breast 26.4% | KM12 colon 19.6%

C/C(=N/N=C(N)N)c1ccc(N)cc1
inactive: BT-549 breast 70.1% | MDA-MB-435 melanoma 49% | SW-620 colon 97% | MCF7 breast 81.3% | HCT-116 colon 103% | KM12 colon 96%

O=C(C(=O)N1CCOCC1)c1ccc(OC2OC(CO)C(O)C(O)C2O)cc1 (centres undefined)
inactive: BT-549 breast 108% | MDA-MB-435 melanoma 108% | SW-620 colon 105% | MCF7 breast 95.2% | HCT-116 colon 105% | KM12 colon 112%

Nc1ccccc1-c1ccc([N+](=O)[O-])cc1
active: BT-549 breast -33.9%
inactive: MDA-MB-435 melanoma 52.4% | SW-620 colon 43.8% | MCF7 breast 40.1% | HCT-116 colon 60.1% | KM12 colon 24.1%

COc1cc(/C=C2\CCC/C(=C\c3ccc(OCC4CO4)c(OC)c3)C2=O)ccc1OCC1CO1 (centres undefined)
active: MDA-MB-435 melanoma -32.3% | SW-620 colon -23% | MCF7 breast -6.99% | HCT-116 colon -54.7% | KM12 colon -0.568%
inactive: BT-549 breast 30.3%

COc1cc2c(c(OC)c1OC)CCc1cnoc1-2
inactive: BT-549 breast 101% | MDA-MB-435 melanoma 103% | SW-620 colon 114% | MCF7 breast 104% | HCT-116 colon 176% | KM12 colon 106%

CCOC(=O)/C(=C/c1ccccc1)C(=O)c1ccccc1
inactive: BT-549 breast 73.4% | MDA-MB-435 melanoma 50.8% | SW-620 colon 70.9% | MCF7 breast 41.1% | HCT-116 colon 39.4% | KM12 colon 67.1%

O=C(Nc1cccc(C(F)(F)F)c1)Nc1ccc(OCc2nnc(-c3ccc(Cl)cc3)o2)c(F)c1
inactive: BT-549 breast 104% | MDA-MB-435 melanoma 83.2% | SW-620 colon 71.8% | MCF7 breast 53.6% | HCT-116 colon 37.1% | KM12 colon 49.7%

O=C(Nc1nc(-c2ccccc2)cs1)c1cc(O)c(O)c(O)c1
inactive: BT-549 breast 46% | MDA-MB-435 melanoma 61% | SW-620 colon 39.7% | MCF7 breast 58.4% | HCT-116 colon 25.9% | KM12 colon 64.7%

O=C(Nc1ccc(Oc2ccc(NC(=O)Nc3ccc([N+](=O)[O-])cc3)cc2)cc1)Nc1ccc([N+](=O)[O-])cc1
active: BT-549 breast -21.5% | MDA-MB-435 melanoma 5.67% | MCF7 breast -7.4% | HCT-116 colon -6.3% | KM12 colon -5.89%
inactive: SW-620 colon 10.8%

CC1(C)OC(=O)C(=Cc2ccccc2Br)C(=O)O1
inactive: BT-549 breast 107% | MDA-MB-435 melanoma 98% | SW-620 colon 96.2% | MCF7 breast 102% | HCT-116 colon 79.3% | KM12 colon 108%

Nc1nc2ncc(CCNc3ccc(C(=O)NC(CCC(=O)O)C(=O)O)cc3)nc2c(=O)[nH]1 (centres undefined)
inactive: BT-549 breast 114% | MDA-MB-435 melanoma 112% | SW-620 colon 103% | MCF7 breast 112% | HCT-116 colon 107% | KM12 colon 110%

O=C(OC[C@H]1O[C@H](OC(=O)c2cc(O)c(O)c(OC(=O)c3cc(O)c(O)c(O)c3)c2)[C@H](OC(=O)c2cc(O)c(O)c(OC(=O)c3cc(O)c(O)c(O)c3)c2)[C@@H](OC(=O)c2cc(O)c(O)c(OC(=O)c3cc(O)c(O)c(O)c3)c2)[C@@H]1OC(=O)c1cc(O)c(O)c(OC(=O)c2cc(O)c(O)c(O)c2)c1)c1cc(O)c(O)c(OC(=O)c2cc(O)c(O)c(O)c2)c1
inactive: BT-549 breast 47.4% | SW-620 colon 47.5% | HCT-116 colon 11.5% | KM12 colon 21.8%
active: MDA-MB-435 melanoma 8.23% | HCC-2998 colon 1.77%

Cc1scc2c1N(C(=O)CN1CCN(C)CC1)c1ccccc1NC2=O
inactive: BT-549 breast 110% | MDA-MB-435 melanoma 110% | SW-620 colon 112% | HCT-116 colon 111% | HCC-2998 colon 103% | KM12 colon 113%

CCOC(=O)c1cc(-c2cccnc2)nc2c(Cl)cc(Cl)cc12
inactive: BT-549 breast 109% | MDA-MB-435 melanoma 95% | MCF7 breast 90.5% | HCT-116 colon 56.4% | HCC-2998 colon 98.1% | KM12 colon 102%

O=C(COC(=O)[C@H](C[Se][Se]C[C@H](NC(=O)c1ccc(Br)cc1F)C(=O)OCC(=O)c1ccc(F)cc1)NC(=O)c1ccc(Br)cc1F)c1ccc(F)cc1
active: BT-549 breast -93% | MDA-MB-435 melanoma -42.1% | MCF7 breast -58.4% | HCT-116 colon -72.4% | HCC-2998 colon -68.9% | KM12 colon -99.1%

N=c1ccn2c(n1)O[C@@H]1[C@@H](O)[C@H](CO)O[C@@H]12
inactive: BT-549 breast 83.5% | MDA-MB-435 melanoma 57.1% | SW-620 colon 66.5% | HCT-116 colon 37.4% | KM12 colon 77.4%

CCC(C)(C)C(=O)O[C@H]1C[C@@H](C)C=C2C=C[C@H](C)[C@H](CC[C@@H]3C[C@@H](O)CC(=O)O3)[C@H]21
inactive: BT-549 breast 84% | MDA-MB-435 melanoma 68.8% | SW-620 colon 61.2% | HCT-116 colon 20.4% | HCC-2998 colon 71.9% | KM12 colon 90.7%

Nc1c2ccccc2nc2ccccc12 (tested in a mixture with another compound)
inactive: BT-549 breast 57.3% | MDA-MB-435 melanoma 18.6% | SW-620 colon 15.6% | HCT-116 colon 13.6% | KM12 colon 23%

Cc1c(C(N)=O)sc2c1c(=O)n(Cc1ccccc1)c1nnc(S(=O)(=O)CC(=O)Nc3ccc(Cl)cc3)n21
inactive: BT-549 breast 75.7% | MDA-MB-435 melanoma 46.2% | MCF7 breast 73.5% | HCT-116 colon 15% | HCC-2998 colon 26% | KM12 colon 55%

CN(CCOc1ccc(CC2SC(=O)NC2=O)cc1)c1ccccn1 (centres undefined)
inactive: BT-549 breast 104% | MDA-MB-435 melanoma 98.3% | SW-620 colon 102% | HCT-116 colon 103% | HCC-2998 colon 112% | KM12 colon 96.3%

CC(C)(C)c1ccc(C(O)CCCN2CCC(C(O)(c3ccccc3)c3ccccc3)CC2)cc1 (centres undefined)
active: MDA-MB-435 melanoma -93.2% | SW-620 colon -77.1% | HCT-116 colon -100% | HCC-2998 colon -90.1% | KM12 colon -73.5%
inactive: BT-549 breast 42.1%

CCC[C@H](N[C@@H](C)C(=O)N1[C@H](C(=O)O)C[C@@H]2CCCC[C@@H]21)C(=O)OCC
inactive: BT-549 breast 113% | MDA-MB-435 melanoma 112% | SW-620 colon 114% | HCT-116 colon 106% | HCC-2998 colon 103% | KM12 colon 104%

COc1c(C)c2c(c(O)c1C/C=C(\C)CCC(=O)OCCN1CCOCC1)C(=O)OC2
inactive: BT-549 breast 40.4% | MDA-MB-435 melanoma 26.2% | SW-620 colon 19.6% | HCT-116 colon 14% | HCC-2998 colon 18.1% | KM12 colon 27.8%

CCCc1nn(C)c2c(=O)[nH]c(-c3cc(S(=O)(=O)N4CCN(C)CC4)ccc3OCC)nc12
inactive: BT-549 breast 94.5% | MDA-MB-435 melanoma 100% | SW-620 colon 115% | HCT-116 colon 98.8% | HCC-2998 colon 108% | KM12 colon 103%

Fc1ccc([C@@H]2CCNC[C@H]2COc2ccc3c(c2)OCO3)cc1
inactive: BT-549 breast 84.2% | MDA-MB-435 melanoma 46.5% | SW-620 colon 98.4% | HCT-116 colon 49.8% | KM12 colon 76.4%
active: HCC-2998 colon -66.8%

CC[C@H](C)C(=O)O[C@H]1C[C@@H](C)C=C2C=C[C@H](C)[C@H](CC[C@@H]3C[C@@H](O)CC(=O)O3)[C@H]21
inactive: BT-549 breast 82.4% | MDA-MB-435 melanoma 87.8% | SW-620 colon 99.2% | HCT-116 colon 51.7% | HCC-2998 colon 97.5% | KM12 colon 109%

O=C(CN1CCCCC1)Sc1nnc2sc3ccccc3n12
inactive: BT-549 breast 104% | MDA-MB-435 melanoma 111% | MCF7 breast 92.9% | HCT-116 colon 95.3% | HCC-2998 colon 116% | KM12 colon 104%

C=CC1=C(C(=O)O)N2C(=O)[C@@H](NC(=O)/C(=N\O)c3csc(N)n3)[C@H]2SC1 (stereo in doubt)
inactive: BT-549 breast 118% | MDA-MB-435 melanoma 109% | SW-620 colon 106% | HCT-116 colon 105% | HCC-2998 colon 105% | KM12 colon 112%

CCCCc1nc(Cl)c(CO)n1Cc1ccc(-c2ccccc2-c2nn[nH]n2)cc1
inactive: BT-549 breast 106% | MDA-MB-435 melanoma 96.5% | SW-620 colon 103% | HCT-116 colon 102% | HCC-2998 colon 104% | KM12 colon 103%

O[C@@H]1Cc2ccc3ccccc3c2N[C@H](c2ccoc2)C1
inactive: BT-549 breast 106% | MDA-MB-435 melanoma 107% | MCF7 breast 94.5% | HCT-116 colon 105% | HCC-2998 colon 113% | KM12 colon 106%

NC(=O)c1ncn([C@@H]2O[C@H](CO)[C@@H](O)[C@H]2O)n1
inactive: BT-549 breast 105% | MDA-MB-435 melanoma 101% | SW-620 colon 71.5% | HCT-116 colon 89.6% | HCC-2998 colon 87.6% | KM12 colon 100%

CCCCCCCCCCCCCCCCCc1nccn1CCO
inactive: BT-549 breast 70% | MDA-MB-435 melanoma 95% | SW-620 colon 61.3% | HCC-2998 colon 55.4% | KM12 colon 85.6%

CC(C)c1nc(N(C)S(C)(=O)=O)nc(-c2ccc(F)cc2)c1/C=C/[C@@H](O)C[C@@H](O)CC(=O)O
inactive: BT-549 breast 103% | MDA-MB-435 melanoma 109% | SW-620 colon 107% | HCT-116 colon 98.2% | HCC-2998 colon 97.5% | KM12 colon 95.8%

CCCCN(CCCC)CCCOC(=O)c1ccc(N)cc1
active: MDA-MB-435 melanoma -3.25%
inactive: BT-549 breast 82.4% | SW-620 colon 74.6% | HCT-116 colon 58.4% | HCC-2998 colon 87.6% | KM12 colon 103%
